# Tat export inh = blocks Tat-dependent protein export in E. coli | E. coli MC4100 TorA-mCherry Tat export, fluorescence | inhibition, % at 10 µM | 0.036% of 340,000 active | AID 488895;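 active = mean replicate inhibition at least 50% and at least half of replicates individually reaching 50%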;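 also: exported cargo escapes ClpAP degradation while cytoplasmic cargo is degraded and loses fluorescence; 0% = median of neutral control wells and 100% = median of NaSCN control wells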
# AddAB inh = less growth of phage-infected E. coli with AddAB. E. coli expressing H. pylori AddAB, absorbance growth. inhibition, % at 11.9 µM. 0.29% of 330,000 active; in the data active = inhibition above about 12%;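 also: 0% = vehicle wells of infected cells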
# E coli growth-1 = inhibitors of Escherichia coli growth. OD600, 23 h; hits give low values. OD600 absorbance (no concentration beside the values). 0.21% of 330,000 active;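 active = OD600 absorbance below the run mean of sample wells minus 3.6 SD, in any replicate, cut at about 0.56 in these data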
# phage Ecoli inh = E. coli growth loss with phage present | growth absorbance | inhibition, % at 11.9 µM | 0.26% of 360,000 active | AID 651602; in the data active = inhibition above about 11%
# E coli growth-2 = reduces bacterial viability in AddAB counter-screen. E. coli V3065 growth, OD600 absorbance, 18 h. inhibition, % at 11.9 µM. 0.27% of 330,000 active;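 active = inhibition above the campaign's mean inhibition across all tested compounds plus 3 SD, cut at about 9.9% in these data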;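 also: uninfected addAB+ strain grown without phage in ampicillin broth; 0% = DMSO wells and 100% = ciprofloxacin 0.95 µg/ml wells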
# * marks the source's active call; other numbers are inactive results; i = inactive; x = no result shown. Sampled rows, rich in hits. Any-hit rate of the full collection: about 0.5%.
SMILES,Tat export inh,AddAB inh,E coli growth-1,phage Ecoli inh,E coli growth-2
CC(C)n1ncc2c(C(=O)N3CCN(Cc4ccc(Br)s4)CC3)cc(C3CC3)nc21,53*,0,0.7,2,-3
CC(C)CC(C(=O)O)N1C(=O)C2C3CC(C2C1=O)C1C(c2ccccc2)c2sc(=O)[nH]c2SC31 (configuration not stated),-8,4,0.51*,5,1
CC(=O)Nc1cccc(C(=O)/C=C/c2ccc[nH]2)c1,-15,8,0.6,7,11*
CN(C)S(=O)(=O)n1cnc(C2C3C(=O)OCC3C[C@@]23N=CN(Cc2ccccc2)C3=O)c1 (some centres not stated),x,x,0.67,x,x
CC(Cc1ccccc1)=NNC(=O)CNC(=O)/C=C\c1ccccc1,x,x,0.64,x,x
CC#CCN1c2ccccc2[C@]23CC(C(=O)OC)N=C2NC(C(=O)OC)=C(C(=O)OC)C13 (some centres not stated),x,x,0.71,x,x
Cc1ccc(Nc2cc(C)nn2-c2nc(C)cc(=O)[nH]2)cc1,-14,2,0.49*,x,2
NC(=O)c1ccc(N=Cc2ccc([N+](=O)[O-])s2)cc1,-2,8,0.35*,6,3
CCn1cc(C(=O)O)c(=O)c2cc(OC)ccc21,-1,10,0.53*,-1,3
CC(=O)NCc1ccc(C(=O)CCl)cc1,-20,0,0.51*,0,0
Cc1ccc(C(=O)C=CNc2ccc(C)c(C)c2)cc1,x,x,0.7,x,x
Clc1cc2cccnc2c2ccccc12,4,3,0.68,2,2
Cn1cnc([N+](=O)[O-])c1Sc1ncnc2nc[nH]c12,-2,2,0.7,2,1
Cc1ccc(Nc2nc(N)c3ccccc3n2)cc1Cl,-6,3,0.44*,1,1
COc1cccc(N2C(CC(C)=O)c3ccc(C=CC(C)=O)cc3S2(=O)=O)c1 (configuration not stated),x,x,0.64,x,x
O=C(NC1=NCCS1)c1ccc(N2CCCC2=O)cc1,-9,1,0.53*,5,0
COc1ccc(N(CC(=O)NN=Cc2cc(OC)ccc2OC)S(=O)(=O)c2ccccc2)cc1,x,x,0.65,x,x
COC(CNc1ncnc2sc(-c3ccccc3)cc12)OC,58*,0,0.66,0,-2
Oc1c(Br)cc(Br)cc1/C=N/Nc1ccc(Cl)nn1,-5,0,x,0,1
Cn1nnnc1SCC1=C(C(=O)O)N2C(=O)C(NC(=O)Cn3nc(C(F)F)cc3C3CC3)C2SC1 (configuration not stated),-2,0,0.49*,9,2
O=[N+]([O-])c1cc([N+](=O)[O-])c2cccnc2c1Oc1ccccc1O,2,5,0.69,1,-10
Cc1cc(C(=O)NN=Cc2ccc([N+](=O)[O-])s2)n[nH]1,x,x,0.46*,x,x
Nc1nc(Nc2ccc(Cl)cc2)nc2ccccc12,-8,1,0.35*,3,2
NC(N)=N/N=C/c1ccccc1Cl,-3,i,x,i,13*
O=C(Nc1nc2c(Cl)cccc2s1)c1ccc([N+](=O)[O-])o1,-28,3,0.5*,1,5
SMILES,Tat export inh,AddAB inh,E coli growth-1,phage Ecoli inh,E coli growth-2
O=C(c1cc(O)c(O)c([N+](=O)[O-])c1)c1ccccc1F,57*,-1,0.7,3,-1
CCC1OC(=O)C(C)C(OC2C[C@@](C)(OC)C(O)C(C)O2)C(C)C(OC2OC(C)CC(N(C)C)C2O)[C@](C)(OC)CC(C)C(=O)C(C)C(O)[C@]1(C)O (some centres not stated),x,x,0.39*,x,x
CC=C(C)C(=O)NC(C)CN1C2=NCC(C(C)C)N2CC1Cc1ccc(OC)cc1 (configuration not stated),x,x,0.69,x,x
COc1ccc(C=NNC(=O)C(C)n2nnc3ccccc32)cc1OC (configuration not stated),x,x,0.75,x,x
Cc1cc2cc(CCNC(=O)c3ccc(Br)o3)c(=O)[nH]c2cc1C,-7,12,0.65,10,12*
C/C(=N\Nc1ncnc2sc(C)c(C)c12)c1ccccn1,20,11,x,6,14*
CC(C)c1ccccc1NC(=S)NCc1nc2ccccc2[nH]1,-3,0,0.68,3,0
CC(C)(C)C1COC(=O)C(Cc2ccc(F)cc2)CC=CCC(CC(=O)NC(CO)Cc2ccccc2)C(=O)N1 (configuration not stated),x,x,0.66,x,x
C/C=N/NC(=O)c1cc(Br)ccc1O,-3,1,x,2,0
Oc1c(CN2CCc3ccccc3C2)cc(Cl)c2cccnc12,0,11,0.43*,x,0
C(=NNc1nncc2ccccc12)c1ccccn1,x,x,0.49*,x,x
Cc1nnc(NC(=O)CSc2ccc(-c3ccccn3)nn2)s1,x,9,0.62,x,9.9*
O=C(/C=C/c1ccccc1Cl)c1ccc(O)cc1,9,1,0.61,-2,-1
CCN1C(=NCCOC)NC(c2ccccc2)C(C(=O)OC)C1C (configuration not stated),x,x,0.66,x,x
Cc1nnc(SCC2=C(C(=O)O)N3C(=O)C(NC(=O)COc4ccc(F)cc4)C3SC2)s1 (configuration not stated),-2,1,0.55*,3,-3
CC(C)CC(=O)Nc1ccccc1N1CCN(C(=O)c2ccccc2)CC1,-7,-3,0.74,0,-1
CC(C)Cc1nnc(NC(=O)CCN2C(=O)c3ccccc3C2=O)s1,-5,68*,0.72,1,27*
O=C(Cc1ccccc1)NNC(=S)NC(=O)c1cccs1,x,-6,0.45*,-4,-8
CC1=NN(C(N)=S)C(=O)C1N=Nc1ccc(C)c(Br)c1 (configuration not stated),-18,7,0.62,3,13*
CCCCN(C)CCOc1ccccc1OCC,0,0,0.065*,2,-3
CCOC(=O)C1C2COc3ccc(C)cc3C2N2C(=O)CN(CC3CCCO3)C(=O)[C@@]12C (some centres not stated),x,x,0.7,x,x
CC1CN(C(C)CO)C(=O)c2cc(NC(=O)C3CCCCC3)ccc2OC1CN(C)S(=O)(=O)c1ccccc1 (configuration not stated),x,x,0.68,x,x
O=c1nccc(N/N=C/c2ccccc2O)[nH]1,0,x,x,2,x
CCN(C(=O)C1CCN(c2nc(-c3ccc(OC)cc3)no2)CC1)c1ccccc1,10,2,0.72,3,-1
NC1=C(Br)C(=O)c2ncccc2C1=O,-15,x,x,35*,x
CCCCNC(=S)NN=Cc1sccc1C,x,x,0.66,x,x
